According to ChEMBL document CHEMBL3988442, “University of Dundee, Small-Polar-MMV Screening Library” (2021):
In all, about 53,000 compounds went through this assay and about 900 (1.7%) showed an effect of 50% or more. The list comes from a sample in which strong results are over-represented; it also holds similar structures and randomly drawn compounds.

What follows are compounds tested on Mycobacterium tuberculosis (assay: Cornell - Phenotypic assay to identify agents that inhibit growth of Mycobacterium tuberculosis). Details: 10 mM as filed; unlikely as a test dose.
Type: functional
Design: scale not given: direction of the effect not stated beside the values

First: NC(=O)Nc1cccc(Oc2ccccn2)c1
Second: O=C(c1ccncc1)N1CCCC1c1nc(O)cc(-c2ccccn2)n1 (stereo not drawn)
The “Percent Effect” value of the first is higher: 3.298% for the first, -36.16% for the second.

First: OCCN1CCN(CC(O)c2ccc(C(F)(F)F)cc2)CC1 (stereo not drawn)
Second: O=C(Nc1cccc(C(F)(F)F)c1)N1CCN(CCn2ccnc2)CC1
The “Percent Effect” value of the first is lower: -26.61% for the first, 98.5% for the second.

First: O=c1oc(-c2ccc(F)cc2)nn1CN1CCSCC1
Second: COc1cccc(CN2CCN(c3cccc(C(C)C)n3)CC2)c1F
The “Percent Effect” value of the first is lower: -31.85% for the first, 57.83% for the second.

Compared with `CN1C[C@@H](C(=O)NCC(F)(F)F)[C@@]2(CCc3ccccc3C(=O)N2)C1`, `CCS(=O)(=O)N1C[C@@H](C(=O)NC(C)C)[C@@]2(Cc3ccccc3C(=O)N2)C1` is higher in “Percent Effect” value: 4.729% for the first, 50.91% for the second.

Compared with `CC(C)NC(=O)[C@@H]1CN(C(=O)C2CC2)C[C@]12Cc1ccccc1C(=O)N2`, `CNC(=O)C1CN(C)CCN(C(=O)CCn2nnc3ccccc32)C1` (stereo not drawn) is lower in “Percent Effect” value: 41.43% for the first, 37.61% for the second.

Going from `CCN(CC)c1ccc(NC(=O)NC(C)Cn2cccn2)cn1` (stereo not drawn) to `CC(Cn1cccn1)NC(=O)Nc1ccc(N(C)C)nc1` (stereo not drawn), the “Percent Effect” value rises from -29.36% to -5.183%.

Going from `CC(CNC(=O)Nc1ccc(N(C)C)nc1)Cn1cccn1` (stereo not drawn) to `COc1ccc(NC(=O)NCC(C)N2CCc3ccccc32)cc1` (stereo not drawn), the “Percent Effect” value falls from 53.74% to 13.58%.

Going from `CN1C[C@H](O)[C@]2(CCN(Cc3ccc(OC(F)(F)F)cc3)C2)S1(=O)=O` to `O=C(C[C@@H]1COC[C@H]2CN(Cc3ccc(F)cc3)C[C@@H]12)N1CCCC1.O=C(O)C(F)(F)F`, the “Percent Effect” value falls from 30.47% to -5.358%.

Compared with `CC(C)c1noc(C2CCN(C(=O)C3CCCO3)CC2)n1` (stereo not drawn), `CCc1noc(C(C)N2CCN(CC(=O)N3CCOCC3)CC2)n1` (stereo not drawn) is higher in “Percent Effect” value: 4.846% for the first, 11.6% for the second.

Going from `O=c1c2cc3c(cc2nnn1Cc1cccc(F)c1)OCCO3` to `Fc1cccc(CN2CCC[C@H](Cn3nnc(-c4ccccn4)n3)C2)c1`, the “Percent Effect” value rises from -9.384% to 14.75%.

Going from `Cc1ccc2c(n1)N(Cc1cccnc1)CCN(C(=O)C1CC=CC1)C2` to `CN1CCN(C(=O)CCn2ncc3ccccc32)CC(C(N)=O)C1` (stereo not drawn), the “Percent Effect” value rises from 30.61% to 40.84%.

Compared with `CC(C)NC(=O)Nc1nc2c(s1)CN(C(=O)NCc1cccs1)CC2`, `COC(=O)Nc1nc2c(s1)CN(C(=O)NCc1cccs1)CC2` is lower in “Percent Effect” value: 53.32% for the first, 35.61% for the second.

Compared with `O=C(Nc1nc2c(s1)CN(C(=O)NCc1cccs1)CC2)C1CC1`, `CC(=O)NC1CCN(C(=O)Nc2cccc(C(F)(F)F)c2)CC1` is lower in “Percent Effect” value: 25.74% for the first, 20.69% for the second.

Compared with `O=C(O)c1ccc(CN2CCCC(Cc3ccn[nH]3)C2)cc1` (stereo not drawn), `Fc1ccccc1CN1CCC[C@@H](Cn2nnc(-c3cccs3)n2)C1` is higher in “Percent Effect” value: 18.19% for the first, 75.98% for the second.

First: Cc1cccc(OCCN2CCC(c3ccnn3CCO)CC2)c1
Second: Cn1ncc2c(NCCCOc3cccnc3)nc(C3CCCC3)nc21
The “Percent Effect” value of the first is lower: -13.34% for the first, -0.5342% for the second.

Compared with `Cc1nn(CCCNC(=O)C2CCN(S(C)(=O)=O)CC2)cc1Cl`, `Cc1nn(CCCNC(=O)C2CCN(S(C)(=O)=O)CC2)cc1Br` is higher in “Percent Effect” value: 12.8% for the first, 34.63% for the second.

Compared with `Cc1nn(CCCNC(=O)C2CCN(S(C)(=O)=O)CC2)c(Cl)c1Cl`, `CCS(=O)(=O)CCNc1nc(C2CCCC2)nc2c1cnn2C` is lower in “Percent Effect” value: 51.75% for the first, -9.599% for the second.

First: CCCn1nnnc1COc1ccc(C(=O)OC)cc1
Second: OCCn1nnnc1Cc1ccc(Br)cc1
The “Percent Effect” value of the first is lower: 2.105% for the first, 32.76% for the second.

First: CC(C)Sc1ccc(C(C)Nc2nc3c(cnn3C)c(=O)[nH]2)cc1 (stereo not drawn)
Second: CC(Nc1nc2c(cnn2C)c(=O)[nH]1)c1ccc(F)cc1 (stereo not drawn)
The “Percent Effect” value of the first is higher: 64.6% for the first, 46.54% for the second.

Going from `CCC(=O)Nc1ccc(C(C)Nc2nc3c(cnn3C)c(=O)[nH]2)cc1` (stereo not drawn) to `CCc1ccccc1NC(=O)c1cnn(C)c1C`, the “Percent Effect” value rises from 16.12% to 25.28%.

Compared with `Cc1nnc(Nc2cccc(C3CCCN(Cc4ncc[nH]4)C3)n2)s1` (stereo not drawn), `Fc1ccccc1CN1CCC[C@H](Cn2nnc(-c3cccs3)n2)C1` is higher in “Percent Effect” value: -14.35% for the first, 35.5% for the second.

Going from `Cn1ncc2c(NCCOCc3ccccc3)nc(C3CCCC3)nc21` to `CCOCCNc1nc(C2CCCC2)nc2c1cnn2C`, the “Percent Effect” value falls from 58.05% to 15.61%.

Going from `CC(C)N(CCNc1nc(C2CCCC2)nc2c1cnn2C)C(C)C` to `CNCCCNc1nc(C2CCCC2)nc2c1cnn2C`, the “Percent Effect” value falls from 95.65% to 15.27%.

Going from `Cn1ncc2c(NCCn3cccc3)nc(C3CCCC3)nc21` to `Cn1ncc2c(NCCOc3ccc(F)cc3)nc(C3CCCC3)nc21`, the “Percent Effect” value rises from 23.68% to 105.9%.

Compared with `Cn1ncc2c(NCCC34CCCN3CCC4)nc(C3CCCC3)nc21`, `Cc1cc(C2CCC2)nc(N2CCC3(CCNC(=O)CC3)CC2)n1` is higher in “Percent Effect” value: 10.87% for the first, 19.37% for the second.

First: Fc1ccc([C@@H]2COC[C@H]2NCc2cccc(F)c2)cc1.O=C(O)CC(O)(CC(=O)O)C(=O)O
Second: COCCN1C[C@@H](c2ccccc2)[C@@]2(CCN(CC(=O)N(C)C)C2=O)C1.O=C(O)C(F)(F)F
The “Percent Effect” value of the first is lower: 12.54% for the first, 13.65% for the second.

First: CCCNC(=O)c1nn(CC)cc1NC(=O)c1cn(C)nc1C
Second: Cc1nn(C)c(C)c1CN1CCCC1c1nccc(CN(C)C)n1 (stereo not drawn)
The “Percent Effect” value of the first is higher: 34.88% for the first, -90.49% for the second.

Compared with `CC(=O)Nc1nc(CN2CCn3c(C)nnc3C2)cs1`, `Cc1csc(CN2CC[C@H]3C[C@@H](c4nnc(C)[nH]4)O[C@@H]3C2)n1` is higher in “Percent Effect” value: -12.41% for the first, -4.039% for the second.

Going from `COCCCn1c(CN2CCSCC2)cnc1S(=O)(=O)C1CCCC1` to `CC(C)N(C(=O)Cn1nc2n(c1=O)CCCCC2)C1CCC1`, the “Percent Effect” value falls from 27.36% to 0.8005%.

Compared with `O=C(c1cncs1)N1CCCC1c1ccn[nH]1` (stereo not drawn), `CS(=O)(=O)c1cn[nH]c1C1CCCCN1C(=O)c1cncs1` (stereo not drawn) is lower in “Percent Effect” value: 104.4% for the first, -10.78% for the second.

First: O=C(c1n[nH]c(=O)c2ccccc12)N1CCCCC1c1ccn[nH]1 (stereo not drawn)
Second: O=C(c1cnc(-c2cccs2)s1)N1CCCC(n2ccnc2)C1 (stereo not drawn)
The “Percent Effect” value of the first is lower: -33.63% for the first, 6.926% for the second.

First: Cc1ncncc1C(=O)N1CCCC(Cc2nccs2)C1 (stereo not drawn)
Second: Cc1n[nH]c(C)c1-c1nccnc1CC1CCN(C(C)C)CC1
The “Percent Effect” value of the first is higher: -16.51% for the first, -33.1% for the second.

Compared with `Nc1no[n+]([O-])c1C(=O)NCc1ccccn1`, `O=C(COCC1CC1)Nc1ncccc1O` is higher in “Percent Effect” value: -59.59% for the first, -3.464% for the second.

Compared with `CSCC(CCO)Nc1nc(C(F)F)nc2ccccc12` (stereo not drawn), `COc1ccccc1-c1cc(NC(=O)COCC2CC2)[nH]n1` is higher in “Percent Effect” value: 41.07% for the first, 43.6% for the second.

Compared with `N#Cc1cccc(NC2CC(=O)N(Cc3ccccc3Cl)C2)n1` (stereo not drawn), `N#Cc1cccc(NC2CC(=O)N(CCCc3ccccc3)C2)n1` (stereo not drawn) is higher in “Percent Effect” value: -13.97% for the first, 2.519% for the second.

Going from `N#Cc1cccc(NC2CC(=O)N(C3Cc4ccccc4C3)C2)n1` (stereo not drawn) to `Cc1ccoc1C(=O)NC1CCN(Cc2ccccc2C#N)CC1`, the “Percent Effect” value falls from 53.28% to -4.356%.

Compared with `O=C1CCC2(CCN(Cc3ccsc3)CC2)N1Cc1ccccc1`, `Cn1cccc1C(=O)N1CCC2(CC1)CN(S(C)(=O)=O)c1ccccc12` is lower in “Percent Effect” value: 26.5% for the first, 9.432% for the second.

Going from `CC(CNC(=O)c1ccc(C#N)cc1)N1CCc2ccccc21` (stereo not drawn) to `CC(CNC(=O)Nc1ccc(C#N)cc1)N1CCc2ccccc21` (stereo not drawn), the “Percent Effect” value rises from 20.43% to 62.86%.

First: Cc1nc(C2CCCN2CC(=O)Nc2cc(C(C)(C)C)nn2C)no1 (stereo not drawn)
Second: CCC(C(=O)Nc1ccc2nc(C)oc2c1)N1CCCC1=O (stereo not drawn)
The “Percent Effect” value of the first is higher: -17.86% for the first, -18.53% for the second.

Going from `Cc1oncc1C(=O)N1CCC2(CC1)CC(N1CCOCC1)C2.O=C(O)C(F)(F)F` to `Cc1ccnn1CCC(=O)N1CCCC[C@]2(C)NC(=O)CCC[C@H]12`, the “Percent Effect” value falls from 14.16% to 0.426%.

Compared with `Cc1nc(NCC2CC2)nc2c1COCC21CCN(CC(=O)N(C)C)C1` (stereo not drawn), `Cc1ccccc1N1CCN(c2nc(N(C)C)nc3c2CCNC3)CC1` is lower in “Percent Effect” value: -16.56% for the first, -18.26% for the second.

First: CC(C)OCCn1nnnc1Cc1ccc(Br)cc1
Second: N#CCCCn1nnnc1Cc1ccc(Br)cc1
The “Percent Effect” value of the first is higher: 80.17% for the first, 19.45% for the second.

Going from `CN1CCN(C(=O)CCn2nnc3ccccc32)CC(C(N)=O)C1` (stereo not drawn) to `O=C(Nc1ccc2c(c1)OCO2)N1CCN(CCn2ccnc2)CC1`, the “Percent Effect” value falls from 53.1% to -27.6%.

First: OC(COc1ccccc1Br)COC1CCOCC1 (stereo not drawn)
Second: COc1cccc(CN2CC[C@H](NC(C)=O)[C@@H](O)CC2)c1F
The “Percent Effect” value of the first is higher: 10.03% for the first, -15.13% for the second.

Going from `Clc1ccc(CNc2ccc(Cl)cn2)cc1` to `CN(c1ccc(CNc2ccc(Cl)cn2)cc1)S(C)(=O)=O`, the “Percent Effect” value rises from -25.47% to 21.91%.

First: CN(C)S(=O)(=O)c1ccc(CNc2ccc(Cl)cn2)cc1
Second: Cn1ccnc1SCC(=O)NCc1ccc2c(c1)CCC(=O)N2
The “Percent Effect” value of the first is higher: 63.29% for the first, -11.99% for the second.

First: O=C(COCC1CC1)Nc1cc(-c2ccc(Br)s2)n[nH]1
Second: O=C(CCn1c(C(F)F)cc2cccnc21)NC1CCCC1
The “Percent Effect” value of the first is higher: 108.2% for the first, -12.05% for the second.

Going from `CC(C)CNC(=O)c1cc2c(s1)CCN2S(C)(=O)=O` to `CS(=O)(=O)N1CC(c2n[nH]c3ncccc23)C1`, the “Percent Effect” value rises from -19.48% to -14.19%.

First: Cc1ccc(C2CSCCN2C(=O)c2cc(C(N)=O)cs2)o1 (stereo not drawn)
Second: COc1ccc(C(=O)N2CC(=O)N(C3CCC3)CC(O)C2)cc1OC (stereo not drawn)
The “Percent Effect” value of the first is higher: 23.87% for the first, -13.29% for the second.

Going from `Cc1c(C(=O)N(C)CC(F)(F)F)nnn1-c1ccc(F)cc1` to `CN(C)c1nc2c(c(N3CCc4ccccc4C3)n1)CCNC2`, the “Percent Effect” value rises from 26.05% to 60.07%.

Compared with `c1ccc2c(c1)CCN(c1nc(-c3ccncc3)nc3c1CCNC3)C2`, `COc1cccc(CN2CCN(c3noc(C(C)C)n3)CC2)c1F` is higher in “Percent Effect” value: 18.38% for the first, 42.13% for the second.

In the case of `CC(Oc1cc(Cl)cc(Cl)c1)C(=O)NCCOCC(N)=O` (stereo not drawn), the “Percent Effect” value is reported as -19.42%.
